Test results: PubChem BioAssay AID651871 (Sanford-Burnham Center for Chemical Genomics, 2012)
Values joined by “and” are separate entries in the source; they are usually repeats but may differ in a detail not shown here. Identical values can stand only once.

Test system: HL-1
Assay: cardiomyocyte survival under oxidative or metabolic stress – cell-based, panel, H9c2 and HL-1, ATP luminescence, set 2, SAR follow-up (AID 651871);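 also: cells exposed to stressor for 2 h before ATP readout; reference of the scale not given here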
Conditions: H9c2/HL-1 cardiomyocytes, 2-deoxyglucose stress, with 2-deoxyglucose, run 14, at 79 µM (top of the series)

| Structure (SMILES) | activity (protection/inhibition) |
| --- | --- |
| CCOC(=O)c1cccc(NC(=O)CNC(=O)c2cc(-c3cc(OC)c(OC)c(OC)c3)nc3ccccc23)c1 | 83.5% |
| COc1ccc2c(c1OC)C(=O)N1c3ccccc3C(=O)N(Cc3cccc(Cl)c3Cl)C21 (stereo not drawn) | 56.3% and -4.31% |
| COc1ccc2nc(-c3cc(OC)c(OC)c(OC)c3)cc(C(=O)NCC(=O)Nc3ccc(C(C)=O)cc3)c2c1 | 66% |
